Data on 7 compounds can be found in PubChem BioAssay (NCI).

Where “and” joins values, the source holds several entries; their conditions need not be identical. Identical values can stand only once. This is part of a sample that, as a whole, favours compounds with a hit. Of some 83,000 tested, about 20% had one in any assay.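 Activity criterion: percent growth below 10, measured after cells in 96-well plates were exposed to a single compound concentration for 48 hours.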 Values without a mark were called inactive. Calls of active or inactive are those of the source.

Among the test systems are HCT-15 colon; SNB-75 CNS; SNB-19 CNS; U251 CNS; PC-3 prostate; SK-MEL-5 melanoma; UACC-62 melanoma; LOX IMVI melanoma; SK-MEL-2 melanoma; EKVX NSCLC; SN12C renal; UO-31 renal; TK-10 renal; ACHN renal; CAKI-1 renal; A498 renal.
Assay in all cases: NCI-60 one-dose screen, 48 h (100 = growth as untreated, 0 = no growth, -100 = all killed)
For the next experiment, the system named is SK-MEL-28 melanoma. The following applies: 10 µM.
The subject of another experiment is CCRF-CEM leukemia. The following applies: 10 µM.
The next experiment concerns HT29 colon. As to conditions: 10 µM.

Turning to `CCOC(=O)[C@]1(Br)CC[C@@]1(Br)C(=O)OCC`, the growth in the experiment with HCT-15 colon (10 µM) was 89.2%; in the experiment on SNB-75 CNS (10 µM) it was 92.4%; in the experiment with SNB-19 CNS (10 µM), 106%; with U251 CNS (10 µM), 98.3%; in the experiment with PC-3 prostate (10 µM) it was 97.3%; in the experiment on SK-MEL-5 melanoma (10 µM), 103%. The growth is 77.9% in the experiment on UACC-62 melanoma (10 µM); 82.5% in the experiment with LOX IMVI melanoma (10 µM); 110% in the experiment with SK-MEL-28 melanoma; 91.7% with SK-MEL-2 melanoma (10 µM); 99.5% with EKVX NSCLC (10 µM); 98.1% in the experiment with SN12C renal (10 µM). Moreover, the growth in the experiment with UO-31 renal (10 µM) is 61.5%; in the experiment on TK-10 renal (10 µM), 95.9%; in the experiment on ACHN renal (10 µM) it was 78.9%; in the experiment on CAKI-1 renal (10 µM), 90.3%; in the experiment with A498 renal (10 µM), 115%.

For the compound `S=C1SCN(CCc2ccccc2)CN1CCc1ccccc1`, the growth was 95.1% with HCT-15 colon (10 µM); 87.5% in the experiment on SNB-75 CNS (10 µM); 105% in the experiment on SNB-19 CNS (10 µM); 91.3% with U251 CNS (10 µM); 93.6% in the experiment on PC-3 prostate (10 µM); 89% with SK-MEL-5 melanoma (10 µM). In addition, the growth in the experiment with UACC-62 melanoma (10 µM) was 94.9%; with LOX IMVI melanoma (10 µM), 90.9%; with SK-MEL-28 melanoma, 92.4%; with SK-MEL-2 melanoma (10 µM) it was 105%; in the experiment with EKVX NSCLC (10 µM) it was 109%; in the experiment on SN12C renal (10 µM), 101%. Moreover, the growth is 70.6% in the experiment with UO-31 renal (10 µM), 82.1% in the experiment on TK-10 renal (10 µM), 110% with ACHN renal (10 µM) and 90.5% with CAKI-1 renal (10 µM).

As to `CCC(C)(c1ccc(O)c(C)c1)c1ccc(O)c(C)c1`, the growth in the experiment with HCT-15 colon (10 µM) was 99.1%; in the experiment with SNB-75 CNS (10 µM), 64.8%; in the experiment on SNB-19 CNS (10 µM) it was 105%; in the experiment on U251 CNS (10 µM), 94.4%; with PC-3 prostate (10 µM), 86.1%; with SK-MEL-5 melanoma (10 µM) it was 95.2%. Moreover, the growth in the experiment with UACC-62 melanoma (10 µM) was 68.9%; in the experiment with LOX IMVI melanoma (10 µM), 104%; in the experiment with SK-MEL-28 melanoma, 133%; with SK-MEL-2 melanoma (10 µM) it was 94.4%; with EKVX NSCLC (10 µM), 82.5%; in the experiment on SN12C renal (10 µM) it was 84.9%. The growth is 76% in the experiment on UO-31 renal (10 µM); 249% in the experiment on TK-10 renal (10 µM); 98.8% in the experiment on ACHN renal (10 µM); 62.1% with CAKI-1 renal (10 µM); 110% with A498 renal (10 µM); 89% in the experiment with CCRF-CEM leukemia.

As to `O=C(O)c1ccccc1.[Ag]`, the growth with HCT-15 colon (10 µM) was 110%; with SNB-75 CNS (10 µM), 110%; in the experiment on SNB-19 CNS (10 µM), 105%; with U251 CNS (10 µM), 97%; in the experiment on PC-3 prostate (10 µM) it was 86.8%; in the experiment on SK-MEL-5 melanoma (10 µM) it was 28.5%. In addition, the growth with UACC-62 melanoma (10 µM) is 105%; in the experiment with LOX IMVI melanoma (10 µM), 17%; in the experiment with SK-MEL-28 melanoma it was 106%; with SK-MEL-2 melanoma (10 µM), 122%; with EKVX NSCLC (10 µM) it was 103%; with SN12C renal (10 µM), 102%. For the same compound, the growth with UO-31 renal (10 µM) was 103%; in the experiment on TK-10 renal (10 µM) it was 109%; in the experiment with ACHN renal (10 µM), 111%; with CAKI-1 renal (10 µM), 90.2%.

As for `Cn1c2nc3ccccc3c-2nc2ccccc21`, the growth is 94.9% and 85.2% with HCT-15 colon (10 µM); 101% and 81.1% in the experiment with SNB-75 CNS (10 µM); 88.8% and 82.8% in the experiment on SNB-19 CNS (10 µM); 91.4% and 90.2% in the experiment on U251 CNS (10 µM); 95.4% and 99.7% in the experiment on PC-3 prostate (10 µM); 82.5% and 65.6% in the experiment with SK-MEL-5 melanoma (10 µM). In addition, the growth was 87.4% and 91.2% in the experiment with UACC-62 melanoma (10 µM); 99.5% and 86.1% with LOX IMVI melanoma (10 µM); 113% and 106% in the experiment with SK-MEL-28 melanoma; 113% and 112% in the experiment with SK-MEL-2 melanoma (10 µM); 81.2% in the experiment with EKVX NSCLC (10 µM); 95% and 87.7% in the experiment with SN12C renal (10 µM). Further, the growth was 71.9% and 48.3% in the experiment with UO-31 renal (10 µM); 113% and 109% in the experiment on TK-10 renal (10 µM); 94.4% and 79.1% with ACHN renal (10 µM); 73.9% and 93.6% with CAKI-1 renal (10 µM); 45.9% and 80.3% in the experiment on A498 renal (10 µM).

As for `S=P(N1CC1)(N1CC1)N1CC1`, the growth in the experiment on HCT-15 colon (10 µM) is 106% and 84.9%; in the experiment on HCT-15 colon (100 µM) it was 57.5%; in the experiment with SNB-75 CNS (10 µM), 109% and 69%; in the experiment with SNB-75 CNS (100 µM) it was 43.2%; in the experiment on SNB-19 CNS (10 µM) it was 102% and 101%; with SNB-19 CNS (100 µM), 37.3%. Also, the growth in the experiment with U251 CNS (10 µM) was 105% and 84.1%; with U251 CNS (100 µM), 43.7%; in the experiment with PC-3 prostate (10 µM), 97.5% and 90.9%; in the experiment on PC-3 prostate (100 µM), 52.7%; in the experiment with SK-MEL-5 melanoma (10 µM), 96.9% and 92.8%; with SK-MEL-5 melanoma (100 µM), 48.6%. Moreover, the growth was 100% and 71.7% in the experiment on UACC-62 melanoma (10 µM); 37.1% in the experiment with UACC-62 melanoma (100 µM); 99.2% and 80.5% with LOX IMVI melanoma (10 µM); 33% in the experiment with LOX IMVI melanoma (100 µM); 131% and 116% in the experiment with SK-MEL-28 melanoma; 116% and 93.3% in the experiment on SK-MEL-2 melanoma (10 µM). Moreover, the growth in the experiment with SK-MEL-2 melanoma (100 µM) was 113%; in the experiment on EKVX NSCLC (10 µM), 107% and 90.2%; in the experiment with EKVX NSCLC (100 µM), 101%; with SN12C renal (10 µM) it was 98.5% and 72.8%; in the experiment on SN12C renal (100 µM), 44.1%; with UO-31 renal (10 µM) it was 71.9% and 83.7%. The growth in the experiment on UO-31 renal (100 µM) is 39.1%; with TK-10 renal (10 µM) it was 115% and 111%; in the experiment with TK-10 renal (100 µM), 98.8%; in the experiment with ACHN renal (10 µM), 104% and 60.1%; in the experiment on ACHN renal (100 µM), 8.37% (active); in the experiment with CAKI-1 renal (10 µM), 91.6% and 47.4%. The growth in the experiment on CAKI-1 renal (100 µM) was 2.65% (active); in the experiment on A498 renal (10 µM), 122% and 69.4%; in the experiment on A498 renal (100 µM), 67.8%.

For `NCc1c(O)ccc2ccccc12`, the growth in the experiment with HCT-15 colon (10 µM) was 98.2%; with HT29 colon, 103%; with SNB-75 CNS (10 µM), 73.5%; in the experiment with U251 CNS (10 µM), 103%; in the experiment with PC-3 prostate (10 µM), 84.9%; with SK-MEL-5 melanoma (10 µM), 86.3%. Moreover, the growth with UACC-62 melanoma (10 µM) is 95.4%; with LOX IMVI melanoma (10 µM), 101%; with SK-MEL-28 melanoma, 105%; in the experiment with SK-MEL-2 melanoma (10 µM), 98.2%; in the experiment with EKVX NSCLC (10 µM), 106%; in the experiment on SN12C renal (10 µM) it was 90.9%. Besides, the growth in the experiment with UO-31 renal (10 µM) was 81.3%; with TK-10 renal (10 µM), 108%; with ACHN renal (10 µM), 103%; in the experiment on CAKI-1 renal (10 µM), 74.3%; with A498 renal (10 µM), 105%.
